GALK inh: blocks human galactokinase activity | Purified GALK, Kinase-Glo residual ATP luminescence | Potency, µM (highest dose often 57.5 µM), for the others: at the top dose activity change, negative = inhibition, hits mostly inhibitors | 0.007% of 270,000 active | AID 1868; note: potency is the fitted concentration of half-maximal effect
Target sequence (P51570 whole entry, looked up): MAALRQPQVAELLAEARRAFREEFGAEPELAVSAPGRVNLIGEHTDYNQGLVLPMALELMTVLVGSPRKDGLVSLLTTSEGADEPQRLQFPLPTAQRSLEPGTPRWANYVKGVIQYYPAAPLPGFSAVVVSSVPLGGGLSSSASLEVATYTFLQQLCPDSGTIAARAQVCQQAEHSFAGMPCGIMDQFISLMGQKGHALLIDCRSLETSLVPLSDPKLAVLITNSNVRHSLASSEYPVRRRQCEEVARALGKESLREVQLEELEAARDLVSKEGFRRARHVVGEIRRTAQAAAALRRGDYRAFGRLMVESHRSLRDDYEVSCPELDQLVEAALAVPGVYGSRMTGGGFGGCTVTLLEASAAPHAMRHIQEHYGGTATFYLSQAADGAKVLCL
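Luminescence from leftover ATP (Ultra-Glo luciferase/luciferin) served as read-out after a 1 h room-temperature reaction of 5 nM GALK with 35 uM ATP and 100 uM galactose.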
RORgamma inh: blocks mouse ROR gamma transcriptional activity. P51450. Drosophila S2 Gal4-RORgamma UAS-luciferase reporter, 20 h. Potency, µM (series often up to 53.6 µM), without a hit: at the highest dose activity change, negative = inhibition, hits mostly inhibitors. 5.4% of 310,000 active; note: potency is the fitted concentration of half-maximal effect; nearly all actives have a fitted effect of over 60% in size
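Stable Schneider cell line, Gal4 DNA-binding domain fused to ROR gamma, UAS-luciferase. Cmpd 1 hr RT → CuSO4 700 uM final → 20 hr RT → luciferase reagent 10 min → luminescence.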
TrxR1 inh: inhibitors of rat thioredoxin reductase 1 | Potency, µM (series often up to 114 µM), for the others: at the top dose activity change, negative = inhibition, actives largely listed as inhibitors | 1% of 390,000 active | O89049 | recombinant rTrxR1, NADPH fluorescence consumption, selenite substrate; note: potency is the fitted concentration of half-maximal effect; nearly all actives have a fitted effect of over 65% in size
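Rat TrxR1 (90 nM in the dispensed reagent) was pre-reduced with 400 uM NADPH for 5 min at room temperature, then incubated with compound for 15 min. After 400 uM selenite was added, NADPH fluorescence (Ex 340/Em 450 nm) was followed for 8 min.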
Gal4-VP16 FLuc: Gal4-VP16 reporter inhibition counter-screen. Drosophila S2 Gal4-VP16 UAS-luciferase, luminescence, 20 h. Potency, µM (doses to about 53.6 µM), for inactives: at the top dose activity, negative = inhibition, actives largely listed as inhibitors. 3.5% of 310,000 active. AID 2546;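 note: Gal4-VP16 expression switched on by copper sulfate through the metallothionein promoter; potency is the fitted concentration of half-maximal effect; nearly all actives have a fitted effect of over 50% in size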
Coupling enz: coupling enzyme interference in Giardia aldolase counter-screen; coupling enzyme system counterscreen, AmpLite Red fluorescence; activity change, negative = inhibition, % at 58.2 µM, hits read low; 0.67% of 290,000 active; in the data active = activity change below about -30%
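Counterscreen lacking aldolase: glyceraldehyde-3-phosphate coupling-enzyme reagent preincubated 10 min at RT with compound (at 57.5 uM final), then substrate/coupling system with AmpLite Red added; fluorescence read at 525/598 nm after 20 min RT.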
TrxR1 substrate: substrates of rat thioredoxin reductase 1; O89049; purified TrxR1 substrate turnover, NADPH consumption readout; Potency, µM (doses to about 114 µM), without a hit: top-dose activity change, negative = substrate turnover; 0.01% of 390,000 active; note: potency is the fitted concentration of half-maximal effect; nearly all actives have a fitted effect of over 50% in size
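Rat TrxR1, dispensed at 90 nM, was prereduced with 400 uM NADPH (final) for 5 min at ~22 deg C, then incubated with compound 15 min before 400 uM selenite. A first-read NADPH fluorescence drop versus no-compound background flagged substrates.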
Numbers without * were called inactive; [ ] = another dose, or the depositor's remark. The list is not random: actives were taken first. Their share in the collection is about 5.9%. Unless noted, calls come from the whole dose curve; as a rule, active = well fitted curve in the direction sought with a large enough effect; inconclusive = small, poorly fitted or top-dose-only effect, or another doubt; inactive = no such curve, though single readings can be large; an effect the other way counts as inactive or inconclusive. % is set by controls: 0 for no effect and ±100 for the full control effect.

How did COc1cccc2sc(Nc3nnc(-c4ccccc4Cl)o3)nc12 do in these assays?
GALK inh: -4%; RORgamma inh: 2µM*; TrxR1 inh: 25%; Gal4-VP16 FLuc: 2.5µM*; Coupling enz: -1; TrxR1 substrate: 8%

What do the screens show for `COc1ccccc1-c1cc(C(=O)N/N=C/c2ccc(C)o2)c2ccccc2n1`?
GALK inh: 4%; TrxR1 inh: 15%; Coupling enz: -4; TrxR1 substrate: -4%

What do the screens show for `O=C(/C=C/c1ccco1)Nc1ccc(CN2CCOCC2)cc1`?
GALK inh: 1%; RORgamma inh: -25%; TrxR1 inh: -26%; Gal4-VP16 FLuc: 3%; Coupling enz: 0; TrxR1 substrate: -11%

What do the screens show for `CCOc1ccc(NC(=S)Nc2ccc(OCc3ccccc3)cc2)cc1`?
GALK inh: 0%; RORgamma inh: inconclusive; TrxR1 inh: 10%; Gal4-VP16 FLuc: 22µM*; Coupling enz: 3; TrxR1 substrate: 1%

How did COCC(=O)Nc1ccc(C(=O)Nc2ccccc2Cl)cc1 do in these assays?
GALK inh: 0%; RORgamma inh: -3%; Gal4-VP16 FLuc: 2%; Coupling enz: -1

Results for Cc1cccc(NC(=O)C(=O)NCC(c2cccnc2)N2CCN(Cc3ccccc3)CC2)c1 (stereo not drawn) ?
TrxR1 inh: 22%; TrxR1 substrate: 0%

Results for COc1cc(-c2nc3ccccn3c2/N=C/c2cc(OC)c(OC)c(OC)c2)ccc1O ?
TrxR1 inh: -19%; TrxR1 substrate: 54%

What do the screens show for `O=C(CCl)N1N=C(c2cccs2)CC1c1ccco1` (stereo not drawn)?
GALK inh: 9%; RORgamma inh: 11µM*; TrxR1 inh: 14µM*; Gal4-VP16 FLuc: inconclusive; Coupling enz: 3; TrxR1 substrate: -10%

What do the screens show for `Cc1ccc(OCCn2cc(/C=N/NC(=O)c3ccncc3)c3ccccc32)cc1`?
GALK inh: 2%; RORgamma inh: 5µM*; TrxR1 inh: 17%[57.1 µM]; Gal4-VP16 FLuc: 11µM*; Coupling enz: -2; TrxR1 substrate: -8%[57.1 µM]

What do the screens show for `S=c1[nH]nc(C2CC2c2ccc(Cl)cc2)n1-c1ccc(Cl)cc1` (stereo not drawn)?
GALK inh: 1%; RORgamma inh: 2.2µM*; TrxR1 inh: -12%; Gal4-VP16 FLuc: inconclusive; Coupling enz: 5; TrxR1 substrate: -1%

What do the screens show for `CCOc1ccc(/C=N/NC(=O)C(=O)NCc2ccco2)cc1`?
GALK inh: 0%; RORgamma inh: -30%; TrxR1 inh: -5%; Gal4-VP16 FLuc: 5%; Coupling enz: 0; TrxR1 substrate: -9%

What do the screens show for `CN1CCC(NC(=O)Nc2ccc(Br)cc2)CC1`?
GALK inh: 5%; RORgamma inh: 14%; TrxR1 inh: 20%; Gal4-VP16 FLuc: 5%; Coupling enz: 1; TrxR1 substrate: 4%

Results for CCOC(=O)c1cc2c(=O)n3ccccc3nc2n(Cc2ccco2)c1=NC(=O)c1cccc(Br)c1 ?
TrxR1 inh: 4µM*; TrxR1 substrate: 18%[57.1 µM]

What do the screens show for `C/C(=C/C#N)Nc1ccc(C)cc1`?
GALK inh: -2%; RORgamma inh: -8%; TrxR1 inh: -13%; Gal4-VP16 FLuc: -13%[10 µM]; Coupling enz: 1; TrxR1 substrate: 0%

What do the screens show for `CCOc1ccc(NC(=O)c2cc3ccccc3cc2O)cc1`?
GALK inh: -1%; RORgamma inh: -24%; TrxR1 inh: -15%[2.29 µM]; Gal4-VP16 FLuc: -27%; Coupling enz: 0; TrxR1 substrate: -4%[2.29 µM]

Results for O=C(/C=C/c1cccs1)Nc1nccs1 ?
GALK inh: 0%; RORgamma inh: -8%; TrxR1 inh: 5%; Gal4-VP16 FLuc: 5%; Coupling enz: 5; TrxR1 substrate: 6%

Results for Cc1coc2cc3oc(=O)c(CC(=O)N4CCCCC4)c(C)c3cc12 ?
TrxR1 inh: 7%; TrxR1 substrate: 2%

Results for COc1ccc(CCNCC(=O)Nc2ccc(C)c(Br)c2)cc1OC ?
GALK inh: -1%; RORgamma inh: 18%; TrxR1 inh: 16%; Gal4-VP16 FLuc: -1%; Coupling enz: 1; TrxR1 substrate: 7%

What do the screens show for `COc1ccc(C)c2sc(NC(=O)c3cccc(N4C(=O)CCC4=O)c3)nc12`?
GALK inh: -6%; RORgamma inh: 46%; TrxR1 inh: 1%; Gal4-VP16 FLuc: -1%; TrxR1 substrate: 4%

What do the screens show for `COc1ccc(C(=O)N/C(N)=N/c2nc3ccccc3o2)cc1`?
GALK inh: 11%; RORgamma inh: 8.9µM*; TrxR1 inh: 19%; Gal4-VP16 FLuc: inconclusive; Coupling enz: 0; TrxR1 substrate: 15%

How did CC(C)(C)C1CCC(=NNC(=S)NCc2ccccc2)CC1 (stereo not drawn) do in these assays?
GALK inh: 5%; RORgamma inh: 10µM*; TrxR1 inh: -19%; Gal4-VP16 FLuc: inconclusive; Coupling enz: -1; TrxR1 substrate: -9%

Results for CC1CCC(NC(=O)CCS(=O)(=O)c2ccc3c(c2)NC(=O)CS3)CC1 (stereo not drawn) ?
GALK inh: 0%; RORgamma inh: -1%; TrxR1 inh: 1%; Gal4-VP16 FLuc: -12%; TrxR1 substrate: -1%

How did C[C@@H](NC(=O)c1nc[nH]c1C(=O)NCC(=O)OCc1ccccc1)c1ccccc1 do in these assays?
RORgamma inh: 8.9µM*; TrxR1 inh: 10%; Gal4-VP16 FLuc: inconclusive; Coupling enz: 4; TrxR1 substrate: -5%

How did Cc1ccnc(NC(=O)Nc2cccc(F)c2)n1 do in these assays?
GALK inh: 3%; RORgamma inh: 2%; TrxR1 inh: 4%; Gal4-VP16 FLuc: -16%; Coupling enz: 1; TrxR1 substrate: -2%

Results for CC/C=C(\NC(C)=O)c1ccccc1 ?
TrxR1 inh: 21%; TrxR1 substrate: 11%

Screening data as filed in PubChem.
